Measured values: PubChem BioAssay AID2561 (National Center for Advancing Translational Sciences (NCATS), 2010)
Records with an inconclusive call do not appear. Entries that show only a call come without a potency. Activity calls are given as the source filed them. Calls come from the whole dose curve; as a rule, active = well fitted inhibition curve with a large enough effect; inconclusive = small, poorly fitted or top-dose-only effect, or effect the other way; inactive = flat fitted curve, though single readings scatter.

Biological target: Pyruvate kinase (Leishmania mexicana) (UniProt Q27686)
Sequence (Q27686 whole entry, looked up): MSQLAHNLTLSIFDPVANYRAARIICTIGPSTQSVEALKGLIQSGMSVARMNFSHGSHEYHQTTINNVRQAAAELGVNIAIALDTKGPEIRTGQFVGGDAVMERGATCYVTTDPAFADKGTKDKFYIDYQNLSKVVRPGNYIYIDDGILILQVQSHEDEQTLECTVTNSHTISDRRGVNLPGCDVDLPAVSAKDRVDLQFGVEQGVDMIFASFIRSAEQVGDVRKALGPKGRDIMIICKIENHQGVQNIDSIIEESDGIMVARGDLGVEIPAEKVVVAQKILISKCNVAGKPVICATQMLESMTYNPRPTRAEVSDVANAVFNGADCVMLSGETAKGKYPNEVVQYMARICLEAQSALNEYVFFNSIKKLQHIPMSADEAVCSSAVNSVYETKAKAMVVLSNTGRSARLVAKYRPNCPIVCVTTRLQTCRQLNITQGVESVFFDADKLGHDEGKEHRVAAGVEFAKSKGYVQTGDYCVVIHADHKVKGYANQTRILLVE
Assay: Confirmation Assay for Inhibitors of Leishmania Mexicana Pyruvate Kinase (LmPK): for Probe SAR
Details: purified LmPK, ATP generation, Kinase-Glo luminescence; series mostly up to 57.5 µM
In short: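 Purified L. mexicana pyruvate kinase (0.1 nM) with 0.5 mM PEP and 0.1 mM ADP in pH 7.2 imidazole buffer, 1 h at RT. ATP formed measured by Kinase-Glo luminescence; normalized to uninhibited and no-enzyme wells.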
Potency is the fitted concentration of half-maximal effect.

SMILES	Potency
O=C1c2ccccc2C(=O)N1c1cnc2ccccc2c1	inactive
Cc1ccc(NS(=O)(=O)c2cccc(Cl)c2)cc1C	inactive
O=C1c2ccccc2C(=O)N1c1nccs1	inactive
Cc1ccc(NS(=O)(=O)c2ccc3c(c2)CCC(=O)N3)cc1C	inactive
O=C1CCc2cc(S(=O)(=O)Nc3ccc(F)cc3)ccc2N1	inactive
O=S1(=O)N=C(Oc2cccc(C(F)(F)F)c2)c2ccccc21	4.61 µM (active)
Cc1ccc2nc(-c3ccc(C)o3)c(Nc3ccc4c(c3)OCO4)n2c1	inactive
O=S1(=O)N=C(Sc2cccc3cccnc23)c2ccccc21	2.91 µM (active)
O=C1CCc2cc(S(=O)(=O)Nc3cccc(C(F)(F)F)c3)ccc2N1	inactive
O=C1NS(=O)(=O)c2cscc21	inactive
O=[S+]1([O-])N=C(Oc2cccnc2)c2ccccc21	inactive
